Sampled rows, rich in hits. Any-hit rate of the full collection: about 3%.
Sm TGR block: S. mansoni TGR enzyme inhibition. purified TGR, DTNB reduction, TNB absorbance 405 nm. AID 485364. Potency, µM (highest dose often 114 µM), actives largely listed as inhibitors. Q962Y6. 360,000 tested, 3% active; active = well fitted inhibition curve with a large enough effect; inconclusive = small, poorly fitted or top-dose-only effect; inactive = no such curve, though single readings can be large or run the other way; also: nearly all actives have a fitted effect of over 60% in size
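Kinetic colorimetric format: TGR-catalysed, NADPH-driven DTNB reduction monitored via TNB absorbance. Enzyme dispensed at 20 nM; compound exposure 15 min at room temperature before reaction start.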
SARS PLpro yeast-1: blocks SARS-CoV papain-like protease in a yeast assay; S. cerevisiae expressing SARS-CoV PLpro, growth rescue; Potency, µM (doses to about 32.9 µM), hits mostly activators; 330,000 tested, 0.19% active; AID 485353; calls by dose curve; also: nearly all actives have a fitted effect of over 55% in size
SARS PLpro yeast-2: Inhibits SARS-CoV PLP in yeast, hit validation; shares compounds with SARS PLpro yeast-1; calls only; yeast expressing SARS-CoV PLpro, growth phenotype rescue; 1,000 tested, 19% active; AID 652038; call rule not given here
Of the large screens only hits and unclear results are named; the others gave an inactive call (follow-up assays come after a bar, where shown).

CC(=O)c1cccc(OCC(=O)c2cc(C)n(-c3cc(C)on3)c2C)c1	none
Cc1ccc(NC(=O)CCNS(=O)(=O)c2ccc(Br)cc2)cc1S(=O)(=O)N1CCOCC1	SARS PLpro yeast-1 inconclusive | SARS PLpro yeast-2 inactive
CCC(=NNC(=O)c1ccc2c(c1)nc(C)n2CC)c1cc(F)ccc1O	SARS PLpro yeast-1 10µM (no result: Sm TGR block) | SARS PLpro yeast-2 inactive
CCOc1ccc(NC(=O)N(C)CCc2c(C)nn(C)c2C)cc1	none (no result: SARS PLpro yeast-1)
Cc1cccc(N2CCN(c3nc4ccc(C)cc4n4cnnc34)CC2C)c1 (centres undefined)	none (no result: SARS PLpro yeast-1)
COC(=O)c1cc2oc(C)cc2n1Cc1cc(C)ccc1C	none (no result: SARS PLpro yeast-1)
Cc1cccc(C)c1OC(=O)CSc1nnc(-c2ccc3c(c2)OCO3)o1	none (no result: SARS PLpro yeast-1)
COc1ccc(CNC(=O)CCCc2cn(C)c3ccccc23)c(OC)c1	none (no result: SARS PLpro yeast-1)
Cc1cc(Cl)ccc1NC(=O)NC1CCN(S(=O)(=O)c2ccc(F)cc2)CC1	SARS PLpro yeast-1 inconclusive | SARS PLpro yeast-2 inconclusive
Cc1ccc(C)c(/C=N/NC(=S)NCCc2ccccc2)c1	none (no result: SARS PLpro yeast-1) | SARS PLpro yeast-2 inconclusive
CCN(CC)c1ccc(/C=C/C(=O)c2cccnc2)cc1	none
O=C(Nc1ccccc1Cl)c1cccc(COc2cc(Cl)ccc2Cl)c1	SARS PLpro yeast-1 inconclusive | SARS PLpro yeast-2 inactive
COc1ccc(NC(=O)N2CCC(n3nnc4cc(C)ccc43)CC2)cc1	SARS PLpro yeast-1 inconclusive | SARS PLpro yeast-2 inactive
COc1ccc(CNC(=O)C[C@H]2C[C@H](C(=O)N3CCOCC3)[C@@]3(CCC4CCCC4)c4[nH]c5cc(CCC(=O)N(C)C)ccc5c4CCN3C2=O)cc1OC	SARS PLpro yeast-1 inconclusive (no result: Sm TGR block) | SARS PLpro yeast-2 inactive
NC(=O)c1ccc(NC(=O)COC(=O)/C=C/c2cn(-c3ccccc3)nc2-c2cccnc2)cc1	SARS PLpro yeast-1 inconclusive | SARS PLpro yeast-2 inactive
O=C(c1ccc(O)c(Cl)c1)N1CCN(S(=O)(=O)c2ccccc2)CC1	SARS PLpro yeast-1 inconclusive | SARS PLpro yeast-2 inactive
N#Cc1c(N)nc2c(c1-c1cccc(O)c1)CCCCCC2	SARS PLpro yeast-1 inconclusive
Cc1oc(-c2ccc(Cl)cc2)nc1CS(=O)CC(=O)NCCCN1CCCC(C)C1 (centres undefined)	none (no result: SARS PLpro yeast-1)
COc1ccccc1[C@@H]1C(c2cccc(C)c2)=NN(c2ccc(Br)cc2)[C@H]1C(=O)N1CCOC1=O	SARS PLpro yeast-1 4µM (no result: Sm TGR block) | SARS PLpro yeast-2 inactive
COC(=O)Nc1ccccc1C(=O)N1CCC(O)(c2ccc(Cl)cc2)CC1	SARS PLpro yeast-1 inconclusive | SARS PLpro yeast-2 inactive
CC(=O)O[C@@]12CO[C@@H]1C[C@@H](O)[C@@]1(C)C(=O)[C@H](O)C3=C(C)[C@@H](OC(=O)[C@H](O)[C@@H](NC(=O)c4ccccc4)c4ccccc4)C[C@@](O)([C@@H](OC(=O)c4ccccc4)C12)C3(C)C (some centres undefined)	SARS PLpro yeast-1 inconclusive | SARS PLpro yeast-2 inconclusive
O=C(CP(=O)(c1ccccc1)c1ccccc1)N/N=C/c1cc(Br)cc(Br)c1O	SARS PLpro yeast-1 2.5µM | SARS PLpro yeast-2 active
COCCOC(=O)C1=C(C)Nc2ncnn2C1c1ccco1 (centres undefined)	none
CCc1ccccc1NC(=O)c1cc(S(=O)(=O)N(CC)c2ccccc2)ccc1F	none (no result: SARS PLpro yeast-1)
COc1cc(NC(=O)CC(C)n2nc(C)cc2C)cc(OC)c1 (centres undefined)	none (no result: SARS PLpro yeast-1)
CCOC(=O)c1[nH]c(CSc2nnc(-c3ccc(OC)cc3)o2)c(C(=O)OCC)c1C	SARS PLpro yeast-1 3.2µM | SARS PLpro yeast-2 inactive
Cn1c(=S)oc2ccccc21	none
O=C(CSc1cn(CC(=O)N2CCOCC2)c2ccccc12)Nc1ccccc1F	none (no result: SARS PLpro yeast-1)
Cc1ccsc1C1Nc2ccc3ncccc3c2C2=C1C(=O)CC(C)(C)C2 (centres undefined)	SARS PLpro yeast-1 11µM | SARS PLpro yeast-2 inactive
CCOc1ccc(NC(=O)CC2S/C(=N/N=C3CCCCCC3)NC2=O)cc1 (centres undefined)	SARS PLpro yeast-1 inconclusive | SARS PLpro yeast-2 inactive
Cc1cccc(-n2c3nc(=O)n(C)c(=O)c-3cc3c(C)nn(-c4ccccc4)c32)c1C	none (no result: SARS PLpro yeast-1)
Cc1ccc(C)c(NC(=O)CCN2CCOCC2)c1	none
Cc1ccc(N2CC(C(=O)OCC(=O)Nc3ccccc3C)CC2=O)cc1 (centres undefined)	SARS PLpro yeast-1 inconclusive | SARS PLpro yeast-2 inconclusive
CCCN1C(=O)CC(Sc2ncccc2C(=O)O)C1=O (centres undefined)	none
O=C(CCn1c(=O)oc2ccccc21)NC1=NCCS1	SARS PLpro yeast-1 inconclusive | SARS PLpro yeast-2 inactive
CC(C)OCCCN1C(=O)c2[nH]nc(-c3ccccc3O)c2C1c1cccc(OCc2ccccc2)c1 (centres undefined)	none (no result: SARS PLpro yeast-1)
COc1ccc(CCN2C(=O)CC(N3CCOCC3)C2=O)cc1OC (centres undefined)	none
CC(C)CNC(=O)C1CCN(c2ccc(S(=O)(=O)N3CCOCC3)cc2[N+](=O)[O-])CC1	none
Cc1sc(NC(=O)c2ccco2)c(C(c2ccc(F)cc2)N2CCN(C)CC2)c1C (centres undefined)	Sm TGR block inconclusive
Cc1noc(C)c1C(=O)Nc1nc(-c2ccc(F)cc2)cs1	SARS PLpro yeast-1 inconclusive | SARS PLpro yeast-2 inactive
CCCCn1c(=N)c(S(=O)(=O)c2ccc(C)cc2)cc2c(=O)n3cc(C)ccc3nc21	none (no result: SARS PLpro yeast-1)
CC1(C)CC(=O)C2=C(C1)Nc1ccccc1N(C(=O)C1CC1)C2c1ccco1 (centres undefined)	none
COc1cccc(C(=O)NC(=S)NCc2ccco2)c1	Sm TGR block inconclusive, SARS PLpro yeast-1 inconclusive | SARS PLpro yeast-2 active
COc1ccc(/C=N/NC(=O)c2nc(-c3ccccc3)n(-c3ccccc3)n2)c(O)c1	SARS PLpro yeast-1 2.8µM | SARS PLpro yeast-2 active
COc1ccc(C(C)=O)cc1COC(=O)[C@H](Cc1ccccc1)NC(=O)c1ccco1	none (no result: Sm TGR block)
COC(=O)c1cccc(-n2c(C)cc(C=O)c2C)c1C	none
C/[N+]([O-])=C\c1coc2ccccc2c1=O	none
O=C(N/N=C\c1c(O)ccc2ccccc12)c1ccc(Cn2cccn2)o1	SARS PLpro yeast-1 inconclusive | SARS PLpro yeast-2 inactive
COc1ccc(-n2nc(C(=O)N3CCN(c4ccccc4OC)CC3)c3c4ccccc4n(C)c3c2=O)cc1	none (no result: SARS PLpro yeast-1)
Cc1ccsc1CN(C(=O)COc1cccc(C)c1C)C1CCS(=O)(=O)C1 (centres undefined)	none (no result: SARS PLpro yeast-1)
CCCCN(C)CCNC(=O)c1cc2c(=O)n(C)c3ccccc3c2n1C	none (no result: SARS PLpro yeast-1)
CCNc1nc(NCC)nc(N/N=C/c2ccc(O)c(O)c2)n1	SARS PLpro yeast-1 11µM | SARS PLpro yeast-2 inactive
COc1ccc(-c2nc3c(c(SCC(=O)Nc4cc(C)cc(C)c4)n2)Cc2c(CO)cnc(C)c2O3)cc1	none (no result: SARS PLpro yeast-1)
O=c1oc2ccccc2cc1-c1nc(-c2cccs2)no1	none (no result: SARS PLpro yeast-1)
CC[n+]1c(/C=C/Nc2ccccc2)oc2ccc(OC)cc21	none (no result: Sm TGR block)
CCOc1ccc(CNC(=O)c2cc3c(s2)-c2ccccc2OC3)cc1	none (no result: SARS PLpro yeast-1)
CCN1C(=O)C2(C(C(=O)c3cc4ccccc4o3)=C(O)C(=O)N2CCCN(C)C)c2ccccc21 (centres undefined)	Sm TGR block inconclusive
O=S(=O)(c1ccccc1)c1nc(-c2ccco2)oc1Nc1ccccc1	none
COc1ccc(N2CC(C(=O)Nc3ccc(NC(C)=O)cc3)CC2=O)cc1 (centres undefined)	none (no result: SARS PLpro yeast-1)
COc1ccc(Cn2c(-c3ccc(OC)cc3)nc3ccccc32)cc1	none
CC(COC(=O)c1ccccc1)(COC(=O)c1ccccc1)/[N+]([O-])=C/c1ccccc1	SARS PLpro yeast-1 inconclusive | SARS PLpro yeast-2 inactive
Cc1cc(Cl)ccc1OCC(=O)N/N=C1\CC2C=CCC12 (centres undefined)	SARS PLpro yeast-1 inconclusive | SARS PLpro yeast-2 inactive
Cc1ccc(NC(=S)Nc2ccc3cn[nH]c3c2)cc1C	SARS PLpro yeast-1 2.5µM | SARS PLpro yeast-2 inconclusive
CN1CCOC(c2ccccc2)c2ccccc2C1 (centres undefined)	SARS PLpro yeast-1 5µM | SARS PLpro yeast-2 inactive
CCOC(=O)c1ccc(N=Cc2c(O)c3ccccc3oc2=O)cc1	none
CN(CC(=O)Nc1ccc(Cl)c(C(F)(F)F)c1)C(=O)/C=C/c1cccs1	SARS PLpro yeast-1 inconclusive | SARS PLpro yeast-2 inactive
Cc1ccc(NC(=S)Nc2ccc3cn[nH]c3c2)c(C)c1	none
CC1CC(C)(C)NC(=S)N1CC(=O)N(C)Cc1ccccc1 (centres undefined)	SARS PLpro yeast-1 inconclusive | SARS PLpro yeast-2 inactive

Screens deposited in PubChem by National Center for Advancing Translational Sciences (NCATS).
